Assay [1] can be described thus: NCI Yeast Anticancer Drug Screen. Data for the rad50 strain (AID 155).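 Also: 0% = growth of vehicle-only cultures of the same strain.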 The following applies: S. cerevisiae rad50 strain growth inhibition, hits give high values. The essentials: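 Yeast carrying a defined DNA repair defect were exposed to test compounds, and growth was compared with vehicle-treated controls to give percent inhibition.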
Assay [2] in a line: NCI Yeast Anticancer Drug Screen. Data for the mec2-1 strain (AID 157). The following applies: S. cerevisiae mec2-1 strain, hits give high values. The essentials: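 Yeast mec2-1 mutant treated with compound. Readout: growth inhibition vs vehicle controls.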
The nature of assay [3]: NCI Yeast Anticancer Drug Screen. Data for the sgs1 mgt1 strain (AID 161).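 Also: 0% = growth of cultures given vehicle only.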 The note with it: S. cerevisiae sgs1 mgt1 strain, hits give high values. The essentials:
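Mutant yeast exposed to compound; growth scored against vehicle-only wells.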

Assay [4] in a line: NCI Yeast Anticancer Drug Screen. Data for the cln2 rad14 strain (AID 165).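 Also: 0% = growth equal to vehicle treated cultures.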 The note with it: S. cerevisiae cln2 rad14 strain, hits give high values. The essentials:
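cln2 rad14 yeast strain; compound exposure; growth inhibition read vs vehicle controls.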

Assay [5] in a line: NCI Yeast Anticancer Drug Screen. Data for the bub3 strain (AID 167). The note with it: S. cerevisiae bub3 mutant strain, hits give high values. The essentials:
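Compounds were applied to a genetically altered yeast strain carrying a cell-cycle control defect. Growth inhibition was scored against vehicle-treated controls.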

Assay [6] in a line: NCI Yeast Anticancer Drug Screen. Data for the mlh1 rad18 strain (AID 175). The note with it: S. cerevisiae mlh1 rad18 strain growth inhibition, hits give high values. The method in brief:
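Yeast w/ defined DNA-repair lesions; compound exposure; growth vs vehicle controls → % inhibition.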

Where [7] appears, read: at 5.0 µM (retest, dose inferred, filed as 0.5).
Where [8] appears, read: at 50.0 µM (retest, dose inferred, filed as 5.0).

About 79,000 compounds went through this panel and 15% of them were active in at least one assay; those are over-represented in the sample as a whole. Values without a mark were called inactive. Active and inactive are the calls of the source. Rule as the data show it: active = growth inhibition above about 70%; inactive = the rest.

Consider `COCC1C(=O)c2cc3c(cc2C12C=CC1(C=C2)OCCO1)OCO3` (stereo unspecified), for which the growth inhibition in assay [1] (setting [7]) was 36%; in assay [1] (setting [8]), 7%; in assay [1] (at 50.0 µM), 86% (active); in assay [2] (setting [7]), 15%; in assay [2] (setting [8]), -7%; in assay [2] (at 50.0 µM), 91.8% (active). Further, the growth inhibition was 35% in assay [3] (setting [7]); -2% in assay [3] (setting [8]); 92.8% (active) in assay [3] (at 50.0 µM); 9% in assay [4] (setting [7]); 20% in assay [4] (setting [8]); 90.2% (active) in assay [4] (at 50.0 µM). The growth inhibition was 40% in assay [5] (setting [7]); -7% in assay [5] (setting [8]); 91.1% (active) in assay [5] (at 50.0 µM); 50% in assay [6] (setting [7]); -14% in assay [6] (setting [8]); 88.2% (active) in assay [6] (at 50.0 µM).

Take `S=C(NC(=S)Nc1ccc(Cl)cc1)Nc1ccc(Cl)cc1`: the growth inhibition in assay [1] (setting [7]) was 4%; in assay [1] (setting [8]) it was -4%; in assay [1] (at 50.0 µM), 68%; in assay [2] (setting [7]) it was 1%; in assay [2] (setting [8]) it was 2%; in assay [2] (at 50.0 µM) it was 61.9%. The growth inhibition is 5% in assay [3] (setting [7]); 8% in assay [3] (setting [8]); 72.1% (active) in assay [3] (at 50.0 µM); -9% in assay [4] (setting [7]); -8% in assay [4] (setting [8]); 50.8% in assay [4] (at 50.0 µM). Besides, the growth inhibition is -4% in assay [5] (setting [7]); 2% in assay [5] (setting [8]); 77.6% (active) in assay [5] (at 50.0 µM); 20% in assay [6] (setting [7]); 10% in assay [6] (setting [8]); 78.7% (active) in assay [6] (at 50.0 µM).

Consider `Nc1nc2nn(-c3ccc(C(=O)O)cc3)nc2c(=O)[nH]1`, for which the growth inhibition in assay [1] (setting [7]) is 2%; in assay [1] (setting [8]), 9%; in assay [1] (at 50.0 µM), 16.6%; in assay [2] (setting [7]), 3%; in assay [2] (setting [8]) it was 1%; in assay [2] (at 50.0 µM), 30.8%. Moreover, the growth inhibition in assay [3] (setting [7]) is -4%; in assay [3] (setting [8]) it was 3%; in assay [3] (at 50.0 µM), 9.3%; in assay [4] (setting [7]), 4%; in assay [4] (setting [8]), 1%; in assay [4] (at 50.0 µM), -7.05%. Further, the growth inhibition in assay [5] (setting [7]) is -2%; in assay [5] (setting [8]), -3%; in assay [5] (at 50.0 µM), 39.8%; in assay [6] (setting [7]) it was 3%; in assay [6] (setting [8]), 9%; in assay [6] (at 50.0 µM), 67.9%.

Take `CC/C(=C(\CC)c1ccc(O)c(CN(C)C)c1)c1ccc(OC)cc1`: the growth inhibition in assay [1] (setting [7]) is 9%; in assay [1] (setting [8]) it was 87% (active); in assay [1] (at 50.0 µM), 98.5% (active); in assay [2] (setting [7]) it was 9%; in assay [2] (setting [8]), 84% (active); in assay [2] (at 50.0 µM), 86.3% (active). The growth inhibition in assay [3] (setting [7]) is 12%; in assay [3] (setting [8]) it was 99% (active); in assay [3] (at 50.0 µM), 99.6% (active); in assay [4] (setting [7]), 0%; in assay [4] (setting [8]) it was 98% (active); in assay [4] (at 50.0 µM) it was 97.8% (active). Moreover, the growth inhibition in assay [5] (setting [7]) is -28%; in assay [5] (setting [8]) it was 95% (active); in assay [5] (at 50.0 µM), 94.8% (active); in assay [6] (setting [7]), 3%; in assay [6] (setting [8]) it was 98% (active); in assay [6] (at 50.0 µM) it was 98.6% (active).

For the compound `CCC1CCC(CC)C1=O` (stereo unspecified), the growth inhibition in assay [1] (setting [7]) was 1%; in assay [1] (setting [8]), 5%; in assay [1] (at 50.0 µM), 94.2% (active); in assay [2] (setting [7]), -2%; in assay [2] (setting [8]), -1%; in assay [2] (at 50.0 µM), 93.9% (active). In addition, the growth inhibition in assay [3] (setting [7]) is 0%; in assay [3] (setting [8]) it was 3%; in assay [3] (at 50.0 µM), 51.6%; in assay [4] (setting [7]), -2%; in assay [4] (setting [8]) it was 3%; in assay [4] (at 50.0 µM) it was 36.5%. Moreover, the growth inhibition in assay [5] (setting [7]) was 2%; in assay [5] (setting [8]), 4%; in assay [5] (at 50.0 µM) it was 97.4% (active); in assay [6] (setting [7]), -2%; in assay [6] (setting [8]), 7%; in assay [6] (at 50.0 µM), 43.2%.

Regarding `O=C([O-])c1ccc([I+]c2ccccc2)cc1`, the growth inhibition in assay [1] (setting [7]) is 9%; in assay [1] (setting [8]), 65%; in assay [1] (at 50.0 µM), 57%; in assay [2] (setting [7]) it was 8%; in assay [2] (setting [8]) it was 72% (active); in assay [2] (at 50.0 µM) it was 41.8%. Moreover, the growth inhibition is 18% in assay [3] (setting [7]); 67% in assay [3] (setting [8]); 48.1% in assay [3] (at 50.0 µM); 1% in assay [4] (setting [7]); 47% in assay [4] (setting [8]); 65.7% in assay [4] (at 50.0 µM). Besides, the growth inhibition in assay [5] (setting [7]) was 12%; in assay [5] (setting [8]) it was 79% (active); in assay [5] (at 50.0 µM), 47%; in assay [6] (setting [7]), 10%; in assay [6] (setting [8]) it was 80% (active); in assay [6] (at 50.0 µM) it was 80.9% (active).

`Cc1c(C)n(-c2ccccc2)c2nc(S(C)(=O)=O)nc(S(C)(=O)=O)c12`: the growth inhibition in assay [1] (setting [7]) is 1%; in assay [1] (setting [8]) it was 98% (active); in assay [1] (at 50.0 µM), 71.2% (active); in assay [2] (setting [7]), 8%; in assay [2] (setting [8]), 98% (active); in assay [2] (at 50.0 µM), 79.3% (active). Moreover, the growth inhibition in assay [3] (setting [7]) is -15%; in assay [3] (setting [8]), 95% (active); in assay [3] (at 50.0 µM), 86.3% (active); in assay [4] (setting [7]), 40%; in assay [4] (setting [8]) it was 97% (active); in assay [4] (at 50.0 µM) it was 86.4% (active). The growth inhibition in assay [5] (setting [7]) is 0%; in assay [5] (setting [8]), 98% (active); in assay [5] (at 50.0 µM), 85% (active); in assay [6] (setting [7]) it was 31%; in assay [6] (setting [8]), 86% (active); in assay [6] (at 50.0 µM), 87.2% (active).

The values are drawn from PubChem BioAssay (NCI).
